The text below walks through data of PubChem BioAssay (NCATS).

SMILES strings stand for the structures. Records with an inconclusive call do not appear. Active and inactive are the calls of the source. The call rests on the fitted dose curve; in most records, active means well fitted inhibition curve with a large enough effect; inconclusive means small, poorly fitted or top-dose-only effect; inactive means no such curve, though single readings can be large or run the other way.
On the % scale 0 is the no-effect control and ±100 the full control effect; potency means the concentration at half of the fitted maximal effect.

The target in this assay is Glutaminase kidney isoform, mitochondrial (Homo sapiens) (UniProt O94925). Put plainly: qHTS for Inhibitors of Glutaminase (GLS): LOPAC Validation (AID 624146). Further: nearly all actives have a fitted effect of over 60% in size.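 On activity change, negative = inhibition: glutamate product detected by oxidase and peroxidase coupled Amplex red fluorescence gain.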 Conditions: glutaminase enzyme activity inhibition; series mostly up to 46.1 µM; activity change, negative = inhibition: at the top concentration. From the text: Glutaminase (GLS) catalyzes the hydrolysis of glutamine into glutamate and ammonia. It plays a critical role in glutaminolysis, which is an important energy source for proliferating cells. It was shown that c-Myc, an oncogenic transcription factor known to regulate microRNAs and to stimulate cell proliferation, increases glutamine metabolism by stimulating the expression of GLS via direct suppression of miR23a and miR23b.
Chain of Glutaminase kidney isoform, mitochondrial (Homo sapiens) (O94925 whole entry, looked up, canonical isoform): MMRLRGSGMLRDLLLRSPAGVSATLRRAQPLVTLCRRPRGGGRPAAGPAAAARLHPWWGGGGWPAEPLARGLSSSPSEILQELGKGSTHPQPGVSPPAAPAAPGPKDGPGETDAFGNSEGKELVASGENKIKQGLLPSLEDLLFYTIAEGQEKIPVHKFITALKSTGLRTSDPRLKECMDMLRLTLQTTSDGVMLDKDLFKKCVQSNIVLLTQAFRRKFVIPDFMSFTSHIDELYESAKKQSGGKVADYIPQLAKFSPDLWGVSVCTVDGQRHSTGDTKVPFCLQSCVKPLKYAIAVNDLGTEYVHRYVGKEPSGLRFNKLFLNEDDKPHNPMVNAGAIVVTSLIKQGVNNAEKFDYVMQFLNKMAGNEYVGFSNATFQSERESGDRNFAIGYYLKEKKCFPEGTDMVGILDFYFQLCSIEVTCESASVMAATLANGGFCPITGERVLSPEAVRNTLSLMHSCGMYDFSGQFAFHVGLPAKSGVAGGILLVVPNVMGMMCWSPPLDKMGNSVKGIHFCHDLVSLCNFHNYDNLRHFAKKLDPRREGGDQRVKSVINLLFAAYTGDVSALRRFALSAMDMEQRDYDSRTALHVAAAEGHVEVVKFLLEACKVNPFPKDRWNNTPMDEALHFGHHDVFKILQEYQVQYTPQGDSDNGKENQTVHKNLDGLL
GLS is also thought to play a pathogenic role on HAD using a human HIV-1 infected macrophage system. […] GLS inhibition limits glutamate release and provides neuroprotection against HIV-1 infected macrophages.
The overall goal of this project is to identify small molecule inhibitors of GLS through quantitative high throughput screening (qHTS) of the MLSMR. A validated potent and selective inhibitor can be used as a tool molecule to further study the pharmacology of its target as well as explore its potential therapeutic application in cancer and inflammatory neurological disorders, such as HIV1-associated dementia (HAD) and multiple sclerosis.
NIH Chemical Genomics Center [NCGC]
NIH Molecular Libraries Probe Centers Network [MLPCN]
Assay Submitter (PI): Barbara S. Slusher, Johns Hopkins University
Three 3 uL of hKGA is dispensed into black well 1536-well plates in 45 mM KH2PO4 (pH 8.2), 0.02% Tween-20. Then 23 nL of compounds are added through pin tool transfer. To this, 1 uL of 1mM L-Glutamine and 1 uL of a solution of L-Glutamateoxidase, HRP, Amplex red are added. Plate is centrifuged for 25 sec before an initial fluorescence read is obtained on the ViewLux, after 30 min of RT incubation, the final read is taken on the ViewLux.
Background: In qHTS, concentration-response curves come from the screen itself.
Regarding `c1cc(CN2CCCCC2)cc(OCCCNc2nc3ccccc3s2)c1`, the “activity change, negative = inhibition” value is -22% (inactive).
Regarding `CC(N=C(NC#N)Nc1ccncc1)C(C)(C)C` (stereo not given), the “activity change, negative = inhibition” value is 34.5% (inactive).
As to `NS(=O)(=O)c1cc2c(cc1Cl)NC(C1CC3C=CC1C3)NS2(=O)=O` (stereo not given), the “activity change, negative = inhibition” value is -7.61% (inactive).
As to `CCO/C([O-])=N/c1c[n+](N2CCOCC2)no1`, the “activity change, negative = inhibition” value is -21.8% (inactive).
The same measure, in the same setting: to `CN(C)C(=O)Oc1ccc[n+](C)c1` belongs -9.16% (inactive).
Same read-out and setting: under `O=C(O)CN(CCOCCOCCN(CC(=O)O)CC(=O)O)CC(=O)O` stands -9.74% (inactive); under `CC(C)[N+](C)(CCOC(=O)C1c2ccccc2Oc2ccccc21)C(C)C`, -10.8% (inactive).
Still for that read-out and setting: to `Cc1cccc(C)c1NC(=O)C(C)N` (stereo not given) belongs -17.9% (inactive).
For `O=C(O)CN(CCN(CC(=O)O)CC(=O)O)CCN(CC(=O)O)CC(=O)O`, the “activity change, negative = inhibition” value is -4.22% (inactive).
Consider `CC1=C(C)C(=O)C(CCCCC#CCCCC#CCO)=C(C)C1=O`, for which the Potency is 11.2 µM (active).
For the molecule `CC(=O)[C@]1(O)Cc2c(O)c3c(c(O)c2[C@@H](O[C@H]2C[C@H](N)[C@H](O)[C@H](C)O2)C1)C(=O)c1ccccc1C3=O`, the “activity change, negative = inhibition” value is -93.4% (inactive).
The same measure, in the same setting: to `CC[N+](C)(C)c1cccc(O)c1` belongs -37% (inactive).
On the same count and under the same terms, under `CCN(Cc1ccncc1)C(=O)C(CO)c1ccccc1` (stereo not given) stands -7.44% (inactive); under `CN(C)C(=O)Oc1cccc([N+](C)(C)C)c1`, 20.4% (inactive).
Still for that read-out and setting: to `CNC1(C)C2CCC(C2)C1(C)C` (stereo not given) belongs 44.9% (inactive); to `CC(C)(C)c1ccc(C(=O)CCCN2CCC(OC(c3ccccc3)c3ccccc3)CC2)cc1`, 70.4% (inactive); to `C(=C\c1ccccc1)/CN1CCN(C(c2ccccc2)c2ccccc2)CC1`, -4.92% (inactive).
As for `COc1cc(C(=O)OCCCN2CCCN(CCCOC(=O)c3cc(OC)c(OC)c(OC)c3)CC2)cc(OC)c1OC`, the “activity change, negative = inhibition” value was -7.71% (inactive).
As to `Cc1scc2c1N(C(=O)CN1CCN(C)CC1)c1ccccc1NC2=O`, the “activity change, negative = inhibition” value was -6.74% (inactive).
Consider `CCN(CC)CC(=O)Nc1c(C)cccc1C`, for which the “activity change, negative = inhibition” value was 9.79% (inactive).
Still for that read-out and setting: under `NC1=NCC2c3ccccc3Cc3ccccc3N12` (stereo not given) stands 13.2% (inactive); under `CNCCC(Oc1ccccc1OC)c1ccccc1` (stereo not given), -0.148% (inactive); under `CN1CCN(C2=Nc3ccccc3Oc3ccc(Cl)cc32)CC1`, -3.53% (inactive).
On the same count and under the same terms, to `Cc1ccc(=O)n(-c2ccccc2)c1` belongs -14.1% (inactive).
On the same count and under the same terms, to `COCCOC(=O)C1=C(C)NC(C)=C(C(=O)OC(C)C)C1c1cccc([N+](=O)[O-])c1` (stereo not given) belongs 32.1% (inactive).
Take `CCn1cc(C(=O)O)c(=O)c2cc3c(cc21)OCO3`: the “activity change, negative = inhibition” value is -9.62% (inactive).
The same measure, in the same setting: to `CN(C)CCN(Cc1cccs1)c1ccccn1` belongs 4.04% (inactive); to `CSc1ccc(C(=O)c2[nH]c(=O)[nH]c2C)cc1`, -17.7% (inactive); to `O=C1CC2(CCCC2)CC(=O)N1CCCCN1CCN(c2ncccn2)CC1`, -2.6% (inactive).
The same measure, in the same setting: to `FC(F)(F)c1ccccc1-n1ccnc1` belongs 3.43% (inactive).
Still for that read-out and setting: under `CN(C(=O)CCCOc1ccc2[nH]c(=O)ccc2c1)C1CCCCC1` stands -1.37% (inactive); under `CC(C(=O)O)c1ccc(CC2CCCC2=O)cc1` (stereo not given), -28.3% (inactive).
On to `NC(=O)c1ncn([C@@H]2O[C@H](CO)[C@@H](O)[C@H]2O)c1O`, for which the “activity change, negative = inhibition” value was -54.3% (inactive).
Same read-out and setting: to `NC(Cc1ccc(Cl)cc1)C(=O)O` (stereo not given) belongs -5.26% (inactive).
Turning to `CC(C)COCC(CN(Cc1ccccc1)c1ccccc1)N1CCCC1` (stereo not given), the Potency was 2.24 µM (active).
On to `N[C@@H](COP(=O)(O)O)C(=O)O`, for which the “activity change, negative = inhibition” value is -20.4% (inactive).
Same read-out and setting: under `CNCCCN1c2ccccc2CCc2ccccc21` stands -8.33% (inactive); under `O=C(CCNNC(=O)c1ccncc1)NCc1ccccc1`, 461% (inactive); under `Cc1ccc(Cl)c(Nc2ccccc2C(=O)O)c1Cl`, -17.2% (inactive).
On the same count and under the same terms, to `C[C@H](CS)C(=O)N1CCC[C@H]1C(=O)O` belongs -11.3% (inactive).
